According to PubChem BioAssay AID1117319 (Southern Research Institute, 2015):
“And” between values parts separate entries of the source, which are not always exact repeats. Equal entries are not always repeated. About 1,500 (0.58%) of roughly 260,000 compounds were called active. Inconclusive results (about 5%) are left out. A selection follows. Entries with a potency or affinity are not part of this list. Unmarked numbers belong to inactive results.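 The calls were made as follows: active = inhibition above a set limit at one or more doses, reproduced on every date tested; inconclusive = results disagree between test dates, or hit never tested in dose response; inactive = the rest.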

These compounds were tested against Virion infectivity factor (Human immunodeficiency virus type 1 group M subtype B (isolate BH10)) + Virion infectivity factor (Human immunodeficiency virus type 1 group M subtype B (isolate BRU/LAI)) + Virion infectivity factor (Human immunodeficiency virus type 1 group M subtype B (isolate PCV12)) + Virion infectivity factor (Human immunodeficiency virus type 1 group M subtype B (isolate HXB2)) + DNA dC->dU-editing enzyme APOBEC-3G (Homo sapiens) (UniProt P69720+P69721+P69722+P69723+Q9HC16) (assay: HIV-1 Vif–A3G interaction blockers – biochemical, TR-FRET, GST-Vif 1-94, biotin-A3G peptide, dose response retest, primary screen (AID 1117319;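 also: Vif residues 1-94 fused to GST binding biotinylated APOBEC3G peptide 110-148; 0% = full assay without inhibitor and 100% = GST in place of GST-Vif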)). Conditions: TR-FRET GST-Vif / biotin-A3G peptide binding; active compounds read high.
O=C(O)c1ccc2c(c1)CCCN2 showed an inhibition of -1.03%. O=S(=O)(c1ccc2c(c1)CCCN2)N1CCCCC1 was tested, and the inhibition was 8.06%. Work on CCOc1ccc(NC(=O)CN2CCN(CC(=O)Nc3ccc(C(N)=O)cc3)CC2)cc1 yielded an inhibition of -3.98%. COc1ccc2c(c1)CC/C(=C/c1ccccn1)C2=O was tested, and the inhibition was -2.19%. Cc1ccsc1/C=C/C1=Cc2c(sc(NC(=O)CSc3n[nH]c(N)n3)c2C#N)C(C)(C)C1 was tested, and the inhibition was 22.1%. In the case of CCOc1ccc(/C=C/C2=Cc3c(sc(NC(=O)CSc4n[nH]c(N)n4)c3C#N)C(C)(C)C2)cc1, the inhibition is reported as 1.67%. CO[C@H]1C=CO[C@@]2(C)Oc3c(C)c(O)c4c(O)c(c(C=NN5CCN(C6CCCC6)CC5)c(O)c4c3C2=O)NC(=O)C(C)=CC=C[C@H](C)[C@H](O)[C@@H](C)[C@@H](O)[C@@H](C)[C@H](OC(C)=O)[C@@H]1C gave an inhibition of -8.62%. In the case of COC1C=COC2(C)Oc3c(C)c(O)c4c(O)c(c(CN5CCN(C)CC5)c(O)c4c3C2=O)NC(=O)C(C)=CC=CC(C)C(O)C(C)C(O)C(C)C(OC(C)=O)C1C (stereo not drawn), the inhibition is reported as 13.7%. Compound CCCn1c2ccc(C)cc2c2nnc(SCCN3CCOCC3)nc21 has an inhibition of -4.1%. With CC(C)N1CCC(=O)NC1=O the inhibition was 3.79%. Cc1ccc(SCC2=NNC(=O)C2)cc1 gave an inhibition of 74.7%. O=C1CC(CSc2ccc(Cl)cc2)=NN1 was tested, and the inhibition was -2.88%. COc1ccc(CCNC(=O)c2ccc(NS(=O)(=O)c3c(C)noc3C)cc2)cc1OC gave an inhibition of -8.32%. In the case of COc1cccc(C(=O)N[C@@H](CCSC)c2nc3ccccc3[nH]2)c1, the inhibition is reported as 5.58%. N#CC1=C(N)C(C#N)(C#N)C(c2cccnc2)C2COCC=C12 (stereo not drawn) showed an inhibition of 0.31%. In the case of Cc1ccc(C2C3CSCC=C3C(C#N)=C(N)C2(C#N)C#N)cc1 (stereo not drawn), the inhibition is reported as 8.68%. With CCOC(=O)c1c(C)[nH]c(C(=O)OCC(=O)Nc2cccnc2Cl)c1C the inhibition was -0.74%. With O=C(CN1/C(=C(/O)c2ccccc2)C(=O)c2ccccc2S1(=O)=O)c1ccccc1 the inhibition was -0.58%. Cc1ccc(C(=O)CN2/C(=C(\O)c3ccccc3)C(=O)c3ccccc3S2(=O)=O)c(C)c1 showed an inhibition of 2.58%. Work on c1coc(-c2nn3c(-c4ccco4)nnc3s2)c1 yielded an inhibition of 24.5%. COc1cccc(-c2nnc3sc(-c4ccco4)nn23)c1 gave an inhibition of 5.27%. With CCOc1ccccc1NC(=O)CSc1n[nH]c(=O)n1-c1ccccc1 the inhibition was -11.6%. CCOC(=O)Nc1ccc2c(c1)OCO2 was tested, and the inhibition was -0.36%. COC(=O)CNc1ccc2c(c1)OCO2 gave an inhibition of 26.3%. Cn1c(CNC(=O)CNC(=O)c2cccc(F)c2)cc(=O)n(C)c1=O showed an inhibition of 1.22%. O=C1CC(N2CCSCC2)C(=O)N1c1cccc(Cl)c1 (stereo not drawn) was tested, and the inhibition was 2.84%. In the case of N=C1/C(=C/c2ccco2)C(=O)N=C2SC(CC(=O)N3CCCC3)=NN12, the inhibition is reported as 22.9%. In the case of COc1ccc(/C=C2/C(=N)N3N=C(CC(=O)N4CCCC4)SC3=NC2=O)cc1, the inhibition is reported as -6.36%. COc1ccc(CNC(=O)COC(=O)c2[nH]c(C)c(C(C)=O)c2C)cc1OC showed an inhibition of 7.14%. CN(c1ccc(OCC(=O)NC2CCC(O)CC2)cc1)S(=O)(=O)c1ccc(Cl)cc1 (stereo not drawn) gave an inhibition of -2.71%. O=c1cc(-c2ccccc2F)oc2ccccc12 gave an inhibition of 17.5%. For O=c1cc(-c2ccccc2Cl)oc2cc(O)cc(O)c12, the inhibition was -0.34%. Compound O=c1[nH]c(=O)n(Cc2ccccc2)c2nc(-c3cccs3)n(CCO)c12 has an inhibition of 0.78%. Work on Cc1ccc(S(=O)(=O)Cn2nnnc2C(CC(C)C)N2CCN(C(=O)c3ccco3)CC2)cc1 (stereo not drawn) yielded an inhibition of 28%. For Cc1ccc(S(=O)(=O)Cn2nnnc2C(CC(C)C)N2CCN(c3ccccc3)CC2)cc1 (stereo not drawn), the inhibition was -7.24%. Work on COC(=O)CSc1ncnc2scc(-c3ccccc3)c12 yielded an inhibition of 13.7%. Cc1ccc2cccc(Oc3ncnc4scc(-c5ccccc5)c34)c2n1 gave an inhibition of -1.8%. For COc1ccc(C2CC(=O)c3ccccc3O2)cc1 (stereo not drawn), the inhibition was 18.3%. With COc1cc(C)cc2c1OC(c1ccccc1)CC2=O (stereo not drawn) the inhibition was -0.37%. O=c1c2cn[nH]c2[nH]c(=S)n1-c1ccccc1F gave an inhibition of -1.23%. Work on CCC(C)NCCCOc1c(C)cc(C)cc1Br (stereo not drawn) yielded an inhibition of -1.93%. With CCC(CC)C(=O)N(CCc1ccc(OC)cc1)Cc1nc2ccccc2c(=O)[nH]1 the inhibition was -1.67%. In the case of COCC(=O)N(CCc1ccc(OC)cc1)Cc1nc2ccccc2c(=O)[nH]1, the inhibition is reported as 0.5%. O=C(CNC(=O)c1cccc(Cl)c1)NCC(c1cccs1)N1CCOCC1 (stereo not drawn) showed an inhibition of -8.67%. Work on Cc1nnc2ccc(-c3cccc(NS(C)(=O)=O)c3)nn12 yielded an inhibition of 30.9%. Work on CCCn1c(SC/C(O)=C(\C#N)c2nc3ccccc3[nH]2)n[nH]c1=O yielded an inhibition of 8.52%. Cc1cc(C)n2c(SCC(O)=C(C#N)c3nc4ccccc4[nH]3)nnc2n1 showed an inhibition of -1.4%. O=C(Nc1ccccn1)C1CCN(S(=O)(=O)c2cccs2)CC1 was tested, and the inhibition was -2.3%. O=C(Nc1ccc(Cl)cn1)C1CCN(S(=O)(=O)c2cccs2)CC1 was tested, and the inhibition was 2.8%. With Cc1ccc(S(=O)(=O)NCC(=O)OC(C(=O)c2ccccc2)c2ccccc2)cc1 (stereo not drawn) the inhibition was 17.9%. In the case of CCCCN1C(=O)C(CC(=O)NCc2ccco2)CC(C(=O)N(CC)CC)=C1C (stereo not drawn), the inhibition is reported as -1.7%. Work on Cn1cc(C(=O)N/N=C/c2ccc(Br)c([N+](=O)[O-])c2)c2ccccc21 yielded an inhibition of -0.7%. NC(=O)COC(=O)CNC(=O)c1ccc(Cl)cc1 gave an inhibition of -2.39%. Work on Cc1ccc(C(=O)Nc2sc3c(c2C#N)CCCCC3)cc1C yielded an inhibition of -3.7%. Cc1cccc(C(=O)Nc2sc3c(c2C#N)CCCCC3)c1 was tested, and the inhibition was -5.88%. CC(C)(C)c1ccc(OCCC(=O)OCC(=O)Nc2ccc(N3CCOCC3)cc2)cc1 showed an inhibition of -3.5%. With O=C(O)c1cc(S(=O)(=O)O)ccc1O the inhibition was 9.92%. O=P(c1ccccc1)(c1ccccc1)c1cc(S(=O)(=O)O)ccc1O gave an inhibition of 26.4%. Nc1cc(S(=O)(=O)O)cc2ccc(S(=O)(=O)O)cc12 was tested, and the inhibition was 0.1%. With O=Nc1c(O)ccc2cc(S(=O)(=O)O)ccc12 the inhibition was 24.3%. COc1ccc(C)cc1-n1c(C)cc(C=O)c1C showed an inhibition of -0.15%. c1ccc(Cn2ncc3ccccc32)cc1 was tested, and the inhibition was 23.7%. With Cc1cc([N+](=O)[O-])nn1CC(=O)N/N=C/c1ccccc1Br the inhibition was -3.16%. Work on Cc1cc(NS(=O)(=O)c2ccc(NC(=O)Cc3cccs3)cc2)no1 yielded an inhibition of -3.09%. For Cc1nc2ccc(NC(=O)Cc3ccsc3)cc2s1, the inhibition was -2.69%. Work on COC(=O)c1cc(OC)c(OC)cc1NC(=O)Cc1cccs1 yielded an inhibition of 10.3%. Work on Cc1nc2ccc(NC(=O)Cc3ccccc3F)cc2s1 yielded an inhibition of 13.4%. O=C(Cc1cccs1)Nc1ccc(S(=O)(=O)Nc2ncccn2)cc1 showed an inhibition of 26.2%. COC(=O)c1ccc(C(=O)OC)c(NC(=O)CCC(=O)O)c1 was tested, and the inhibition was 17.1%. For Cc1cc(NC(=O)CCCC(=O)NCc2cccs2)no1, the inhibition was 10.9%. Cc1ccnc(NS(=O)(=O)c2ccc(NC(=O)Cc3ccccc3)cc2)n1 gave an inhibition of 4.16%. For COc1ccc(OC)c(-c2nc(C(N)=O)c3[nH]c(=O)n(-c4ccc(F)cc4)c3n2)c1, the inhibition was -0.73%. For NNC(=O)c1nc(-c2cccc(-n3cccc3)c2)no1, the inhibition was 2.13%. In the case of CC(=O)Nc1ccc(C(=O)COC(=O)CCc2ccccc2)c(F)c1, the inhibition is reported as -7.82%. With FC(F)(F)c1cnc(-n2cc[nH]c2=S)c(Cl)c1 the inhibition was -3.85%. CCCCN=C1NC(=O)C(CC(=O)NCCc2ccc(OC)cc2)S1 (stereo not drawn) gave an inhibition of 21.5%. CCOc1ncccc1C(=O)NCCN1C(=O)S/C(=C/c2cccs2)C1=O was tested, and the inhibition was 17.3%. Cc1nc(Nc2ccccc2)c2oc3ccc(Cl)cc3c2n1 showed an inhibition of -10.6%. Cc1ccc(NC(=O)c2cc(-c3ccc(C)o3)nc3ccccc23)cc1 was tested, and the inhibition was 20.7%. Compound Cc1ccc(-c2cc(C(=O)Nc3ccccc3C)c3ccccc3n2)o1 has an inhibition of 0.87%. CCc1c(C(=O)OC)nnc2cc(C)nn12 was tested, and the inhibition was -2.39%. COc1ccc(SCC(=O)Nc2ccc(N3CCN(C)CC3)c(F)c2)cc1 showed an inhibition of -1.67%. CC(=O)c1c(C)[nH]c(C(=O)OCC(=O)NCC(C)C)c1C gave an inhibition of -6.38%. Work on CNC(=O)COC(=O)c1[nH]c(C)c(C(C)=O)c1C yielded an inhibition of 1.68%. Work on CCOC(=O)c1c(C)[nH]c(C(=O)OCC(=O)N2CCN(S(=O)(=O)c3ccc(C)cc3C)CC2)c1C yielded an inhibition of -6.76%. For Cc1[nH]ccc(=O)c1Oc1ncc(C(F)(F)F)cc1Cl, the inhibition was -2.35%. Cc1ccc(-c2nn(Cc3ccccc3)cc2/C=C/C(=O)O)cc1C gave an inhibition of -3.26%. With COc1ccc(OC)c(C(c2nnnn2C2CCCC2)N2CCN(c3ccccc3F)CC2)c1 (stereo not drawn) the inhibition was -6.38% and 2.54%. COc1ccc(C)cc1NC(=O)C(C)N(c1ccc(C)cc1)S(C)(=O)=O (stereo not drawn) was tested, and the inhibition was -0.78%. CCC(CC)C(=O)N1CC(=O)Nc2ccc(F)cc2C1c1ccccc1 (stereo not drawn) gave an inhibition of -0.74%. Compound O=C(O)CN1C(=O)/C(=C\C(Br)=C\c2ccccc2)SC1=S has an inhibition of 8.8%. COc1cc(/C=C2\SC(=N)N(c3ccc4c(c3)OCO4)C2=O)cc(OC)c1O gave an inhibition of 2.68%. Work on Cc1ccc(N2C(=O)/C(=C/c3ccco3)SC2=S)cc1 yielded an inhibition of -7.25%. With N=C1S/C(=C\c2cccc3ccccc23)C(=O)N1c1ccc(F)cc1 the inhibition was -3.83%. O=C1/C(=C\c2ccc(O)cc2)SC(=S)N1c1cccnc1 showed an inhibition of 1.44%. Compound CC(/C=C1\SC(=S)N(CC(=O)N2CCN(c3ccccc3)CC2)C1=O)=C\c1ccccc1 has an inhibition of 25.6%. For COc1cccc(/C=C2\SC(=S)N(c3cccnc3)C2=O)c1OC, the inhibition was -3.12%. Work on COc1ccc(CCN2C(=O)/C(=C\c3ccco3)SC2=S)cc1OC yielded an inhibition of 0.31%.
